Screens as filed in PubChem.
Most compounds without a hit are left out; they make up all but 1.4% or so of the library.
PrP 5UTR inh: inhibition of PrP 5' UTR reporter expression; actives 0.35% (n = 340,000); AID 488862, 2010; inhibition, % (no concentration beside the values); cell-based PrP 5' UTR mRNA reporter, plate reader; in the data active = inhibition above about 52%; also: 0 = median of the neutral control wells
Mtb hypoxia inh: PubChem AID 1159583; fluorescence inhibition, % (no concentration beside the values); M. tuberculosis hypoxia-regulated fluorescent reporter, fluorescence; actives 0.1% (n = 300,000); in the data active = fluorescence inhibition mostly above about 23%, no sharp cut-off; inactive = mostly below about 17%
BJeLR lethal: MLPCN primary cell-based screen for lethality selective to Ras in HRASV12 cells; inhibition, % (test concentration not listed); BJeLR (HRASV12) viability, CellTiter-Glo ATP luminescence, 48 h; actives 0.17% (n = 300,000); AID 1554, 2009; in the data active = inhibition above about 50%
RecA intein inh: Mtb RecA intein splicing inhibitors, primary screen, biochemical, fluorescence, HTS; cell-free RecA intein splicing; actives 0.75% (n = 290,000); inhibition, % (test concentration not listed); AID 2221, 2009; in the data active = inhibition above about 30%;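 also: 0% = vehicle wells and 100% = reference inhibitor control wells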
PrPC surface inh: inhibitors of human cell surface prion protein PrPC, primary screen, cell-based, TR-FRET | Major prion protein (Homo sapiens), P04156 | TR-FRET read-out | inhibition, % at 13.8 µM | actives 0.43% (n = 370,000) | AID 720596, 2013; in the data active = inhibition above about 24%; also: 0% = median of the test wells and 100% = reference compound wells
SARS 3CLpro inh: SARS-CoV 3CLpro protease inhibitors, primary screen, biochemical, quenched FRET; Replicase polyprotein 1ab (Severe acute respiratory syndrome coronavirus), P0C6X7; recombinant SARS-CoV 3CLpro, quenched FRET peptide cleavage; inhibition, % at 6 µM; actives 0.14% (n = 290,000); AID 1706, 2009; in the data active = inhibition above about 12%
PrPC TRFRET cf: confirmation of inhibitors of cell surface human prion protein, confirmation, cell-based, TR-FRET | shares compounds with PrPC surface inh | cell surface PrPC level | actives 65% (n = 1,500) | inhibition, % at 13.8 µM; in the data active = inhibition above about 25%
LD9 tox: cytotoxicity in LD9 cells, cytotoxicity control for cell surface PrPc inhibitor project, cell-based, luminescence, high throughput; AID 743201, 2013; luminescence viability; inhibition, % at 13.8 µM; shares compounds with PrPC surface inh; actives 29% (n = 1,500); in the data active = inhibition above about 9.5%
* marks the source's active call; other numbers are inactive results; nt = no result shown.

SMILES | PrP 5UTR inh | Mtb hypoxia inh | BJeLR lethal | RecA intein inh | PrPC surface inh | SARS 3CLpro inh | PrPC TRFRET cf | LD9 tox
CSc1ncc(Cl)c(C(=O)Nc2nnc(SC)s2)n1 | -25.4 | nt | 1.0 | -5.2 | 2.0 | 0.9 | nt | nt
CC(=O)OC1CCC2(C)C(CCC3C4CC=C(C(C)=O)C4(C)OC(=O)CC32)C1 (stereo not given) | nt | nt | nt | nt | 71.6* | nt | -15.8 | 91.1*
Cc1ccc(CNC(=O)C2(C(F)(F)F)CC(=CCc3ccccc3)CCCO2)o1 (stereo not given) | nt | 3.2 | nt | nt | nt | nt | nt | nt
O=C(Sc1cccc2cccnc12)c1ccccc1Br | 28.8 | nt | 96.9* | 14.7 | 30.3* | 6.8 | 11.9 | 83.0*
Cc1ccc(Cn2c(Cc3ccccc3)nc3ccccc32)cc1 | -13.2 | nt | 3.0 | 6.2 | 76.5* | 1.6 | 17.6 | -3.8
O=C(NCc1ccncc1)C(=O)Nc1nc(C23CC4CC(CC(C4)C2)C3)cs1 | -16.5 | 8.9 | 22.1 | 6.3 | 35.4* | 5.5 | 36.0* | 2.0
COc1ccc(S(=O)(=O)n2nc(-c3cc(OC)c(OC)c(OC)c3)cc2N)cc1OC | -16.3 | 13.4 | nt | nt | 6.6 | 0.0 | nt | nt
Cc1ccc(CN2CCCCC(NC(=O)Nc3ccccc3-c3ccccc3)C2=O)cc1 (stereo not given) | nt | nt | nt | nt | 30.3* | nt | 18.3 | -2.9
CC(=O)Oc1ccc(-c2ccc(C(=O)Nc3cccc(S(=O)(=O)N4CCOCC4)c3)cc2)cc1 | -18.1 | 12.6 | -3.0 | -1.8 | 24.9* | 3.1 | 23.3 | 5.1
O=C1NC(Cc2ccccc2)C(=O)Nc2ccc(Br)cc21 (stereo not given) | -53.9 | 4.4 | 6.2 | 1.2 | 25.5* | -0.3 | 18.1 | -4.1
COc1ccc(C(=O)N2c3ccccc3C=CC2C#N)cc1 (stereo not given) | -4.1 | -6.5 | 4.0 | 6.2 | -3.5 | -2.3 | nt | nt
CCc1ccc(C2NC(=S)NC3=C2C(=O)N(c2ccccc2OC)C(c2ccc(CC)cc2)N3)cc1 (stereo not given) | -4.5 | 0.5 | 1.8 | 10.5 | -9.3 | 1.4 | nt | nt
Cn1c2ccccc2c2cc(/C=N/NC(=O)c3ccccc3F)ccc21 | -21.3 | nt | -2.5 | 7.3 | 47.3* | 4.5 | 14.5 | 0.2
COc1ccc(C(=O)CC(=O)c2ccc(F)cc2)cc1 | nt | 15.6 | -5.7 | 4.0 | -3.9 | nt | nt | nt
COc1ccc(Cn2cccc(NC(=O)Nc3cccc(OC)c3)c2=O)cc1 | 12.1 | -13.9 | 12.1 | 5.4 | 25.2* | 2.5 | 29.4* | -6.6
COc1cc(NC(=S)NC(C)(C)C)c(OC)cc1Cl | -25.0 | nt | -7.6 | nt | 24.6* | 0.6 | 6.1 | -2.8
O=C(CSc1ncnc2ccccc12)Nc1ccc2c(c1)OCCO2 | -50.6 | 7.5 | -7.4 | 4.7 | 39.5* | -5.0 | 50.2* | -5.8
COc1cc(N2C(=O)NC3CC2(C)Oc2ccccc23)cc(OC)c1OC (stereo not given) | -13.4 | nt | 3.4 | -1.1 | 33.2* | -2.0 | 3.1 | -6.7
COc1ccc(NC(=O)NNC(=O)COc2ccc3cc(Br)ccc3c2)cc1OC | -24.3 | 4.1 | -1.5 | 1.4 | 41.5* | -2.6 | 69.0* | -7.3
Oc1ccc(-c2[nH]ncc2-c2cnn(-c3ccccc3)c2)c(O)c1 | 28.1 | 10.3 | 5.1 | -1.1 | -1.8 | 3.4 | nt | nt
O=C(Nc1ccc([N+](=O)[O-])cc1)Nn1cnnc1 | -12.8 | 2.6 | 12.6 | 2.9 | 36.6* | -4.0 | -0.6 | 0.7
COC(COC(N)=O)C1=C(N2CC2)C(=O)C(C)=C(N2CC2)C1=O (stereo not given) | -28.8 | nt | nt | nt | -25.0 | nt | nt | nt
O=C(Nc1nc(-c2ccccn2)cs1)c1ccccc1-n1cnnn1 | 26.3 | 16.2 | 14.6 | nt | 27.8* | 2.7 | 27.2* | 19.5*
CSc1ccc(C=NNC(=O)c2ccc(-n3cnnn3)cc2)cc1 | nt | 19.9 | nt | nt | nt | nt | nt | nt
Brc1ccc(-c2ccc(CNCc3ccccn3)o2)cc1 | -9.3 | 7.2 | 1.0 | 1.3 | 29.7* | 1.1 | 49.4* | -2.6
SMILES | PrP 5UTR inh | Mtb hypoxia inh | BJeLR lethal | RecA intein inh | PrPC surface inh | SARS 3CLpro inh | PrPC TRFRET cf | LD9 tox
Cc1ccc(NC2=C(Cl)C(=O)OC2OC(=O)c2ccco2)c(C)c1 (stereo not given) | -18.8 | nt | -1.7 | nt | 2.1 | -2.1 | nt | nt
N#CC1=C(N)Oc2cc(N)ccc2C1c1cccc(F)c1 (stereo not given) | -19.7 | -4.4 | 33.1 | -5.0 | 7.7 | 6.8 | nt | nt
CN1CCN(S(=O)(=O)c2cccc(C(=O)Nc3cc(C(N)=O)cc(C(N)=O)c3)c2)CC1 | 9.5 | -1.3 | -9.0 | nt | 30.0* | -6.6 | 25.2* | 4.0
Cn1nc(C(C)(C)C)cc1C(=O)O | -9.4 | 4.3 | -0.5 | 3.9 | -0.6 | -0.9 | nt | nt
O=C(Nc1ccc(N2CCN(C(=O)c3ccco3)CC2)cc1)c1ccc2c(c1)OCO2 | -12.0 | 0.2 | -19.4 | nt | 25.3* | -5.8 | 14.9 | 2.9
C=Cc1cc2c(cc1O)CCC1C2CCC2(C)C(O)CCC12 (stereo not given) | -26.3 | nt | nt | nt | 29.4* | nt | 11.0 | -4.1
COc1ccccc1C(=O)NC(=S)/C=C1/N(C)c2ccccc2C1(C)C | -11.0 | 0.4 | 1.2 | -0.3 | 28.7* | 4.2 | 48.7* | 11.0*
CCOC(=O)C1=C(C)N[C@@]2(O)c3ccccc3C(=O)[C@@]12O | -17.3 | nt | -8.8 | 7.1 | 6.0 | -1.3 | nt | nt
O=C(O)CC1c2ccccc2S(=O)(=O)N1c1ccccc1 (stereo not given) | nt | -0.7 | nt | nt | nt | nt | nt | nt
CCOc1ccc(N2C(=O)NC(=O)/C(=C\c3ccc(N4CCOCC4)cc3C)C2=O)cc1 | 6.9 | -1.8 | 5.5 | nt | 7.9 | 3.3 | nt | nt
Cn1nc(C(F)(F)F)c(/C=N/OC(=O)c2ccccc2Cl)c1SCc1ccccc1Cl | -18.2 | nt | -9.4 | 4.6 | 70.4* | -4.1 | 82.4* | -3.2
CCOC(=O)CC1c2ccccc2S(=O)(=O)N1Cc1ccc(Cl)cc1 (stereo not given) | nt | 10.7 | nt | nt | nt | nt | nt | nt
CC(Sc1ncnc2ccccc12)C(=O)Nc1ccc2c(c1)OCCO2 (stereo not given) | -7.9 | 1.7 | 10.9 | 3.3 | 43.4* | 1.0 | 27.5* | 4.1
O=C(CSc1nc(Cc2ccccc2)nc2ccccc12)Nc1ccc2c(c1)OCCO2 | -21.2 | -8.2 | 6.1 | 1.6 | 31.2* | -0.7 | 71.1* | -8.8
CC(C)(C)c1ccc(OCCC(=O)Nc2cccc(S(=O)(=O)N3CCOCC3)c2)cc1 | -29.6 | 0.0 | -1.0 | 2.9 | 24.8* | 5.6 | 15.9 | -2.3
C[C@@H]1CN([C@H](C)CO)C(=O)c2cc(NS(=O)(=O)c3cn(C)cn3)ccc2O[C@@H]1CN(C)S(C)(=O)=O | -28.6 | 4.1 | nt | nt | 1.6 | nt | nt | nt
